The list is not random: actives were taken first. Their share in the collection is about 4.7%.
D1 potentiator – enhances dopamine response at the human D1 receptor. potentiation, % at 10 µM. HEK293 TREx D1 cells, calcium flux, dopamine EC20 potentiation. hit rate 0.036% among 360,000. P21728. AID 504651; in the data active means potentiation above about 30%
D1 antag – blocks dopamine activation of the human D1 receptor | HEK293 TREx D1 cells, calcium flux, dopamine EC80; hits give low values | activity change, negative = inhibition, % at 10 µM | hit rate 3.2% among 360,000 | P21728; in the data active means activity change below about -30%
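Tetracycline-induced HEK293 Trex D1 cells, force-coupled to calcium, dye-loaded; compounds added and read 180 s, then EC80 dopamine added and calcium flux tracked kinetically another 180 s.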
TRHR enhancer – allosteric enhancers of human TRH receptor. P34981. TRHR cells, fluo-8 calcium fluorescence, EC20 TRH enhancement. enhancement, % at 2 µM. hit rate 0.66% among 360,000. AID 493056; in the data active means enhancement above about 30%
Target sequence (P34981 whole entry, looked up): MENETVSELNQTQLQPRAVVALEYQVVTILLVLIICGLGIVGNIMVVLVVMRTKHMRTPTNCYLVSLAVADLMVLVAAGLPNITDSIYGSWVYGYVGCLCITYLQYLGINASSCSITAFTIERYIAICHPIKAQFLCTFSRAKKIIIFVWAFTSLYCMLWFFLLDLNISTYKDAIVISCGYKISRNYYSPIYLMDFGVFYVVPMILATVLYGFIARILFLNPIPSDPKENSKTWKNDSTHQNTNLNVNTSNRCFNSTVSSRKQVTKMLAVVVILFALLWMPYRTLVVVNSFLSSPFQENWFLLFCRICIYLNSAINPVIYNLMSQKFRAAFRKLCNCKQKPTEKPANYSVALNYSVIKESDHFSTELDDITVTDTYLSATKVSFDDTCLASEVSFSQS
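Enhancer read-out: after compound pinning and an initial kinetic agonist-mode read, an EC20 of TRH (10 nM final) was injected and fluo-8 calcium signal (Ex 480/Em 530) followed at 1 s/cycle for 100 cycles in TRHR-expressing cells.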
D1 agonist – agonists of human D1 dopamine receptor; HEK293 T-REx D1 cells, calcium flux, agonist mode; activation, % at 2 µM; hit rate 1% among 360,000; AID 504660
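Inducible HEK293 T-REx D1 cells, force-coupled to calcium signalling, were plated at 4000 cells/well with tetracycline and held overnight at 30 C. After no-wash calcium dye loading, compound-evoked calcium rise over 180 s flagged agonists.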
TRHR ag – agonists of human TRH receptor | activation, % at 2 µM | TRHR cells, calcium flux fluo-8, FDSS agonist mode | hit rate 0.18% among 360,000 | P34981
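TRHR-expressing cells loaded with fluo-8 calcium dye; 23 nL library compound pin-transferred, kinetic FDSS fluorescence (Ex 480/Em 530) recorded about 180 s for agonist-induced calcium release, before a 10 nM TRH EC20 addition for potentiator mode.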
Hits are given with their value; - = inactive; . = no result shown; ! = a repeat was not active. Unless noted, no stated cut-off is given here; in the data, active means activation above about 30%; inactive means the rest.

SMILES | D1 potentiator | D1 antag | TRHR enhancer | D1 agonist | TRHR ag
CN1CCC(=O)N([C@H](CSc2ccc(Br)cc2)Cc2ccccc2)CC1 | - | - | - | - | -
COc1ccccc1C(=O)NCCC(=O)NCCC12CC3CC(CC(C3)C1)C2 | - | -30.5 | - | - | -
O=C1COc2ccc(C(=O)COC(=O)Cc3ccccc3F)cc2N1 | - | - | - | - | -
COc1ccc(C(c2sc3nc(C)nn3c2O)N2CCN(Cc3ccccc3)CC2)cc1OC (stereo unspecified) | - | -51 | - | - | -
O=C(Nc1cccc(F)c1)Nc1cnccn1 | - | -31 | - | - | -
CCNC(=O)c1ccc(NS(=O)(=O)c2ccc3[nH]c(=O)[nH]c3c2)cc1 | - | -40.6 | - | - | -
CCN(C(=O)CCc1nc(-c2ccc(OC)cc2)no1)c1cc(OC)ccc1OC | - | -49 | - | - | -
Cc1ccc(-n2ncc(C(=O)NCc3ccco3)c2C2CCN(C(=O)OC(C)(C)C)CC2)cc1 | - | - | - | - | -
N#Cc1ccc(S(=O)(=O)N2CCCN(c3ccc(C(F)(F)F)cn3)CC2)cc1 | - | -36 | - | - | -
O=[N+]([O-])c1ccccc1OCCN1CCCC1 | - | -38 | - | - | -
CNC(=O)C1CCC(Cn2c(=O)c3sccc3n(CC(=O)Nc3ccc(C)cc3C)c2=O)CC1 (stereo unspecified) | - | - | - | - | -
COc1ccccc1N1CCN(S(=O)(=O)c2ccccc2F)CC1 | - | -32 | - | - | -
Fc1cccc(NC(=S)N2CCc3ccccc32)c1 | - | - | - | - | -
Cc1ccc2c(c1)-c1c(ssc1=S)C(C)(C)N2C(=O)CSc1nncn1C | - | - | - | - | -
CCn1c(Cc2ccccc2)n[nH]c1=S | - | - | - | - | -
CCNC(=O)NC(=O)CN(C)c1ccccc1 | - | - | 34 | - | -
O=C(COc1ccccc1)NCC(=O)N1CCCCCC1 | - | - | - | - | -
Cc1cccc(Cl)c1OCCN1CCCC1 | - | -40.8 | - | - | -
Cc1nonc1NC(=O)CSc1nc2ccccc2o1 | . | - | - | - | -
COc1ccc(/C=N/NC(=O)c2cc[n+]([O-])cc2)cc1 | - | - | - | - | -
Cc1ccc(C2=NS(=O)(=O)N(C)C(C(=O)NC(C)c3ccccc3)=C2)cc1 (stereo unspecified) | - | -43 | - | - | -
Fc1ccccc1Cn1c(-c2ccccc2)nc2ccccc21 | - | - | - | - | -
Cc1ccccc1OCCn1c(C)nc2ccccc21 | - | -41 | - | - | -
CCOC(=O)N1CCN(c2ccc(S(=O)(=O)N(Cc3ccccc3)Cc3ccccc3)cn2)CC1 | - | -31 | - | - | -
CCn1c(=O)c(=O)[nH]c2cc(C(=O)NCc3ccc(F)cc3)ccc21 | - | - | - | - | -
SMILES | D1 potentiator | D1 antag | TRHR enhancer | D1 agonist | TRHR ag
O=C(O)C(c1ccccc1)N1C(=O)/C(=C\c2ccc(-c3ccc(Br)cc3)o2)SC1=S (stereo unspecified) | - | - | - | 66 | -
CCOc1ccccc1NC(=O)Cn1c(=O)n(CC(=O)NCc2ccccc2Cl)c(=O)c2sccc21 | - | - | - | - | -
COc1ccc(S(=O)(=O)NCc2ccc3c(c2)OCO3)cc1C(=O)O | - | - | - | - | -
Cc1csc(NC(=O)c2ccc(Cl)nc2)n1 | - | - | - | - | -
COc1ccc(Br)cc1CNC(=O)C1CCN(S(=O)(=O)N2CCCCC2)CC1 | - | - | - | - | -
CCCCCn1c(=N)c(S(=O)(=O)c2ccccc2)cc2c(=O)n3ccccc3nc21 | - | -62 | - | - | -
Cc1cccc(C)c1N1C(=O)CC(N(O)c2ccccc2)C1=O (stereo unspecified) | - | -31 | - | - | -
CC1CC(c2ccccc2)NS(=O)(=O)O1 (stereo unspecified) | - | - | - | - | -
Cc1cc(Nc2ccc(F)cc2)n2c(nc3ccccc32)c1C#N | - | - | - | - | -
O=C(N/C=C/c1ccccc1)c1ccccc1 | - | - | - | - | -
COc1ccc(Cl)cc1S(=O)(=O)N1CCN(S(=O)(=O)c2ccc3c(c2)OCCO3)CC1 | - | - | - | - | -
CCOc1cc(CNCCO)cc(Br)c1OCc1cccs1 | - | - | - | 34 | -
CCn1c2ccccc2c2cc(CNCc3ccc(OC)cc3OC)ccc21 | - | - | - | 93.9 | -
O=C(NCc1ccc2c(c1)CCN2C(=O)c1ccncc1)c1ccccc1F | - | - | - | - | -
Cc1coc2cc3oc(=O)c4c(c3cc12)CCCC4 | - | -45 | - | - | -
Clc1ccc(N/N=C/c2ccncc2)cc1Cl | - | -34.2 | - | - | -
O=C(Cn1cc(S(=O)(=O)c2ccccc2)c(=O)c2cc3c(cc21)OCO3)Nc1ccc(Cl)cc1 | - | - | - | - | -
COc1cc(CNc2ccc3[nH]c(=O)[nH]c3c2)cc(Cl)c1OCc1ccccc1F | - | - | - | - | -
COc1ccc(NC(=O)c2ccc3ncsc3c2)cc1 | - | - | 34.8 | - | -
Cc1c(CNC(=O)C2CCC(=O)N(CCc3ccccc3)C2)cnn1C (stereo unspecified) | - | -33 | - | - | -
C/C(=N\NC(N)=O)C1(C)CCCCC1 | - | - | 35 | - | -
O=C(O)c1ccc2c(=O)[nH]c(CN3CCOCC3)nc2c1 | - | - | - | - | -
Cc1cccc(-c2ccc3ncnc(NCc4cccs4)c3c2)c1 | - | -46.0! | - | - | -
COc1ccc(NS(=O)(=O)c2ccc(-c3coc(C)n3)cc2)c(OC)c1 | - | -33 | - | - | -
CCc1ccc(S(=O)(=O)c2cn(Cc3ccccc3F)c3cc(OC)c(OC)cc3c2=O)cc1 | - | - | - | - | -
CCOc1ccc(CCNC(=O)c2ccc(CS(=O)(=O)c3ccccc3C)o2)cc1OCC | - | - | - | - | -
COc1ccc(-c2nnc(SCc3ccccn3)n2C)cc1 | - | - | - | - | -
O=C(CCCNC(=O)c1ccc(Cl)cc1)NCc1ccccc1Cl | - | - | - | - | -
Cc1ccc(S(=O)(=O)Nc2cc(Cl)ccc2-n2cncn2)cc1 | - | -38.4 | - | - | -
COC(=O)c1ccc(NC(=O)CCS(=O)(=O)c2ccc(Br)s2)cc1 | - | -52.0! | - | - | -

High-throughput results (PubChem)
